Bioassay records deposited in PubChem BioAssay by National Center for Advancing Translational Sciences (NCATS).
KB-3-1 tox – KB-3-1 parental cell cytotoxicity | Potency, µM (titrated, usually from 46.1 µM), hits mostly cytotoxic | AID 1347075 | hit rate 1.4% among 400,000 | KB-3-1 viability, CellTiter-Glo ATP luminescence, 72 h; also: % is scaled to controls: 0 for no effect and ±100 for the full control effect; nearly all actives have a fitted effect of over 60% in size
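Here the drug-naive KB-3-1 line serves as comparator for MDR sub-line selectivity; cells received compound titrations, 72 h at 37 °C, then CellTiter-Glo readout.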
KB-V1 MDR tox – KB-V1 MDR subline cytotoxicity; hit rate 3.4% among 400,000; KB-V1 MDR cells viability, CellTiter-Glo, 72 h; Potency, µM (top dose mostly 46.1 µM), most hits filed as cytotoxic; also: % is scaled to controls: 0 for no effect and ±100 for the full control effect; nearly all actives have a fitted effect of over 60% in size
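Cytotoxicity via CellTiter-Glo luminescence after 72 h compound exposure at 37 degrees C. Cells: drug-selected KB-V1 line, DMEM phenol-red free plus 10% FBS. Compounds tested at multiple concentrations; normalized data fitted to concentration-effect curves.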
HT1080NT lethal – kills 2HG-producing HT-1080-NT fibrosarcoma cells | Potency, µM (highest dose often 46.1 µM), for inactives: top-dose activity, negative = less viability, most hits filed as cytotoxic | AID 686970 | hit rate 1.6% among 360,000 | HT-1080-NT fibrosarcoma viability, CellTiter-Glo ATP luminescence, 48 h;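 also: NT is the 2HG producing partner of a matched IDH1 knockdown line; 0% = DMSO-treated cells and -100% = media-only wells without cells; nearly all actives have a fitted effect of over 55% in size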
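Luminescent CellTiter-Glo readout after 48 hours of compound exposure at 37 degrees C defined viability of HT-1080-NT cells. Activity was normalized to DMSO wells and cell-free media wells; concentration-response curves were fitted and assigned curve classes.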
MCF10A rerep – inducers of DNA re-replication in MCF 10A breast cells | MCF 10A DNA re-replication, Hoechst nuclear intensity, 48 h | AID 624296 | hit rate 2.9% among 350,000 | Potency, µM (doses to about 46.1 µM), without a hit: at the highest dose activity, positive = re-replication, most hits filed as activators; also: % of control where 0% means no effect; nearly all actives have a fitted effect of over 50% in size
SW480 rerep – DNA re-replication induction in SW480 cells. SW480 DNA re-replication, Hoechst DNA content imaging, 48 h. Potency, µM (doses to about 46.1 µM), inactives show top-dose re-replication activation, actives largely listed as activators. hit rate 1.8% among 340,000; also: % of control where 0% means no effect; nearly all actives have a fitted effect of over 55% in size
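First, 250 cells per well were seeded. Next, compound or vehicle (23 nL) was pinned in, plates sat 48 hr at 37 C. Finally Hoechst was added for 40 min before fluorescence scanning.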
HT1080 IDH1KD tx – HT-1080 IDH1 knockdown cell toxicity (counter line); AID 686971; HT-1080 IDH1 knockdown viability, ATP luminescence, 48 h; hit rate 2% among 360,000; Potency, µM (top dose mostly 46.1 µM), without a hit: at the highest dose activity, negative = toxicity, actives largely listed as cytotoxic;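 also: 0% = DMSO wells and -100% = cell-free medium wells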
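IDH1KD HT-1080 cells, 750/well, RPMI + 5% FBS; compound pinned after 2 h settling; 48 h, 37 °C; CellTiter-Glo luminescence; % activity normalised to DMSO and no-cell wells; curves fitted, classed by r2 and efficacy.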
* = called active by the depositor; i = inactive; ? = inconclusive; . = no result given; [ ] = remark or other dose. The list is not random: actives were taken first. Their share in the collection is about 8%. Calls follow the shape of the dose curve; as a rule, active = well fitted curve in the direction sought with a large enough effect; inconclusive = small, poorly fitted or top-dose-only effect, or another doubt; inactive = no such curve, though single readings can be large; an effect the other way counts as inactive or inconclusive. Potency is read from the fitted curve at half-maximal effect.

SMILES | KB-3-1 tox | KB-V1 MDR tox | HT1080NT lethal | MCF10A rerep | SW480 rerep | HT1080 IDH1KD tx
N#CCC(=O)Nc1ccc(C(=O)OCC(=O)C23CC4CC(CC(C4)C2)C3)cc1 | i | i | -3.5% | 3.8% | -4.6% | -0.2%
COc1ccc(NC(=O)c2ccc(NC(=O)CCS(=O)(=O)c3cccs3)cc2)cc1OC | i | i | . | . | . | .
O=S(=O)(Nc1cccc(-c2ccc(N3CCOCC3)nn2)c1)c1ccc(F)cc1F | i | i | . | . | . | .
O=C(Nc1nnc(-c2ccncc2)s1)Nc1ccc(Cl)cc1Cl | i | i | . | . | . | .
Cc1c(NS(=O)(=O)c2cccc(C(=O)OCC(=O)N(C)C3CCCCC3)c2)c(=O)n(-c2ccccc2)n1C | i | i | -3.0% | ? | 21.7% | -2.1%
OCC1OC(n2nc3ccccc3n2)C(O)C(O)C1O (stereo not given) | i | i | -12.6% | -1.5% | 0.0% | -3.1%[9.24 µM]
O=S1(=O)CC(N2CCN(CC3CC3)CC2)CN1C1CCCCC1 (stereo not given) | i | i | ? | . | . | 13.3%
O=C(C1CC(=O)N(c2ccc3c(c2)OCCO3)C1)N1CCN(S(=O)(=O)c2cccc(F)c2)CC1 (stereo not given) | i | 20.6µM* | 0.8% | -0.7% | 0.4% | -5.0%
CC/C=C\C/C=C\C/C=C\C/C=C\C/C=C\CCCC(=O)O | . | . | . | 0.4% | 3.5% | .
CS(=O)(=O)N(Cc1ccc(Cl)cc1)c1ccc(C(=O)NCCSc2ccccn2)cc1 | ? | 5.8µM* | -19.3% | ? | ? | ?
Cc1ccccc1Cn1c(NC2CCCC2)nc2c1c(=O)[nH]c(=O)n2C | i | i | 9.8% | 13.9% | -1.3% | 15.0%
CC(C)CCC(CCN1CCOCC1)c1ccc2c(c1)OCO2 (stereo not given) | i | 20.6µM* | -26.7% | ? | 1.0% | ?
O=C(CCS(=O)(=O)Cc1ccccc1)N1CCc2ccccc2C1 | i | 16.4µM* | 3.8% | 0.0% | -8.8% | -2.4%
Cc1cc(Nc2ccc(Cl)cc2)nc(-c2ccccc2O)n1 | i | i | ? | ? | ? | ?
CCN(CC)c1ccc(NC(=O)CCCCCN2C(=O)c3ccccc3C2=O)cc1 | i | 4.61µM* | -5.9% | 5.4% | -2.8% | -11.3%
CN(C(=O)CCl)C1CCCc2ccccc21 (stereo not given) | 5.8µM* | ? | ? | ? | 2.31µM* | ?
Cc1ccc(NC(=O)c2cc(S(=O)(=O)N3CCOCC3)ccc2F)c(C)c1 | i | 13µM* | 13.1% | 5.0% | -8.5% | -17.0%
Cc1ccccc1CNCc1c(C(=O)O)c(C)n(Cc2ccc(F)cc2Cl)c1C | i | ? | . | . | . | .
Cc1cccc(C)c1NC(=O)c1nc(SC(C)C)ncc1Cl | i | i | . | . | . | .
COc1ccc2c(c1)c(CC(=O)Nc1ccccc1OC)c(C)n2C(=O)c1ccc(Cl)cc1 | ? | ? | -0.1% | 16.4µM* | 0.5% | -14.0%
CN(Cc1ccccc1F)c1nc(-c2cccs2)nc2ccccc12 | i | ? | -16.1% | 13µM* | ? | -14.2%
COc1cc(/C=C(\C#N)c2nc3ccccc3[nH]2)cc(Br)c1OCc1ccc(F)cc1 | i | i | 0.9% | 8.2µM* | ? | 0.0%
COc1coc(/C=C/C(=O)O)cc1=O | i | i | 17.9% | -1.3% | 1.46µM* | 17.3%
O=C(COc1ccccc1F)NNC(=O)c1cccc(-n2cccc2)c1 | i | i | -4.6% | -0.7% | 0.2% | 0.6%
NC(CCc1ccccc1)c1csc(NC(=O)NCCc2ccccc2)n1 (stereo not given) | ? | ? | 16.4µM* | . | . | 16.4µM*
SMILES | KB-3-1 tox | KB-V1 MDR tox | HT1080NT lethal | MCF10A rerep | SW480 rerep | HT1080 IDH1KD tx
O=C(Nc1cc(-c2nc3ccccc3o2)ccc1Cl)c1ccc(N2CCCCC2)c([N+](=O)[O-])c1 | i | i | . | . | . | .
COc1ccc(-n2cc(-c3ccccc3)c3c(NN4CCOCC4)ncnc32)cc1 | i | ? | -25.0% | ? | 2.9% | -22.8%
COc1ccc(-c2nc(SCC(=O)Nc3nccs3)c(-c3ccc(Cl)cc3)[nH]2)cc1 | ? | ? | ? | 14.6% | 11.5% | ?
O=C(NCc1ccccn1)c1cc(S(=O)(=O)N2CCCCC2)ccc1Cl | ? | ? | -2.3%[9.24 µM] | 9.7% | 29.7% | -2.5%
Nn1c(Cc2cccc3ccccc23)nnc1SCc1ccccc1 | i | 16.4µM* | 6.3% | ? | 13.0% | 2.8%
CCn1cc(C(=O)NCc2ccco2)c(=O)c2cc(S(=O)(=O)N3CCc4ccccc4C3)ccc21 | 23.1µM* | i | ? | ? | 26.2% | ?
O=C(CCS(=O)(=O)Cc1ccccc1F)N1CCc2ccccc2C1 | i | i | 5.6% | ? | 3.3% | 9.2%
Cc1ccc(SC[C@H](c2ccccc2)N2CCN(CC(C)C)CCC2=O)cc1 | i | i | 0.8% | 2.8% | -8.1% | 8.4%
COc1ccc([C@H]2CC(=O)C=C(c3ccccc3Oc3ccccc3)C2)cc1 | i | i | -20.4% | 21.8% | 0.5% | -6.4%
Cc1ccc(S(=O)(=O)N2CCN(C(=O)c3cc(-c4cccs4)nn3-c3ccccc3)CC2)cc1 | i | 4.61µM* | -0.5% | 10.2% | 3.3% | -0.2%
NNC(=O)c1nn(-c2ccc(Cl)cc2)cc1O | ? | ? | ? | 7.4% | 20.6µM* | -29.3%
Cc1ccccc1NC(=S)NCc1ccc2c(c1)cc(C)n2C | ? | 20.6µM* | 14.6µM* | ? | 16.4µM* | ?
CCC(=O)NC(NC(=S)Nc1cccc2cccnc12)C(Cl)(Cl)Cl (stereo not given) | i | i | -1.2% | -0.5% | 3.6% | -1.1%
CCOC(=O)C(/C(C)=N/NC(=O)C1CC1c1ccccc1)C(C)C (stereo not given) | i | 16.4µM* | -1.3% | -1.6% | ? | -0.3%
CC1C/C(=C\c2cccnc2)C(=O)/C(=C/c2cccnc2)C1 (stereo not given) | ? | ? | ? | ? | ? | 2.91µM*
CCCCCCCNC(=O)C1(CC2CC(c3cccc(Br)c3)=NO2)CCNCC1 (stereo not given) | ? | ? | ? | ? | 5.5% | ?
COc1cc(CN2CCN(S(=O)(=O)c3ccccc3)CC2)cc(OC)c1OC | i | i | 0.4% | 0.0% | 0.7% | -1.3%
COCC(=O)Nc1ncc(S(=O)(=O)c2ccc([N+](=O)[O-])cc2)s1 | i | i | 0.0% | 9.0% | -5.9% | -15.7%
COc1ccc2oc(-c3ccccc3[N+](=O)[O-])cc(=O)c2c1 | ? | 5.8µM* | 8.2µM* | 6.51µM* | 8.2µM* | 6.51µM*
Cn1cc(C(=O)N/N=C/c2c(O)ccc3ccccc23)ccc1=O | ? | i | ? | 25.9µM* | -7.4% | ?
